# Screens from PubChem.
# 12-LOX inh – Primary qHTS assay for inhibitors of human arachidonate 12S-lipoxygenase (ALOX12): Round 2 | Polyunsaturated fatty acid lipoxygenase ALOX12 (Homo sapiens), P18054 | purified 12hLO, xylenol orange hydroperoxide absorbance | Potency, µM (series often up to 108 µM), for inactives: at the top dose activity change, negative = inhibition, usual class: inhibitors | 580,000 compounds, 1.1% hits; note: % is set by controls: 0 for no effect and ±100 for the full control effect
#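 Purified human 12hLO at 150 nM in 25 mM Hepes, 0.01% Triton X-100, pH 7.0, preincubated 15 min at room temperature with compound. Reaction started with 40 uM arachidonic acid, 30 min at room temperature. Hydroperoxide measured by Fe-xylenol orange, 573/405 nm absorbance ratio.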
# HP1b binding inh – HTS for Inhibitors of HP1-beta Chromodomain Interactions with Methylated Histone Tails | Chromobox protein homolog 1 (Homo sapiens), P83916 | AlphaScreen HP1-beta / biotin-H3K9me3 peptide binding | Potency, µM (highest dose often 114 µM), for the others: top-dose activity change, negative = inhibition, most hits filed as inhibitors | 390,000 compounds, 0.56% hits | AID 540317, 2011; note: nearly all actives have a fitted effect of over 70% in size
# Target sequence (P83916 whole entry, looked up): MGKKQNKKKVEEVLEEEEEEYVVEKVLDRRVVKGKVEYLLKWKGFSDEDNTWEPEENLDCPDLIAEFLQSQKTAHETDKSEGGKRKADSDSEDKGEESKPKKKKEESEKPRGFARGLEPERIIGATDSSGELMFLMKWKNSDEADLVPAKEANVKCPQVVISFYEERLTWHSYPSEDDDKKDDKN
#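 Compound inhibition of the preformed complex between 50 nM HP1-beta and 50 nM biotinylated H3K9me3 peptide was read by AlphaScreen. Buffer was PBS pH 7.4 with 0.01% Tween-20. Incubations ran 30 min at room temperature, with 10 ug/mL donor/acceptor beads.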
# G9a block – qHTS Assay for Inhibitors of Histone Lysine Methyltransferase G9a; Histone-lysine N-methyltransferase EHMT2 (Homo sapiens), Q96KQ7; G9a H3K9 monomethylation, AlphaScreen, 2 h; Potency, µM (titrated, usually from 102 µM), inactives show top-dose activity, negative = inhibition, most hits filed as inhibitors; 350,000 compounds, 8.8% hits; AID 504332, 2011; note: % is set by controls: 0 for no effect and ±100 for the full control effect; nearly all actives have a fitted effect of over 75% in size
# Target sequence (Q96KQ7 913-1193 limits assumed): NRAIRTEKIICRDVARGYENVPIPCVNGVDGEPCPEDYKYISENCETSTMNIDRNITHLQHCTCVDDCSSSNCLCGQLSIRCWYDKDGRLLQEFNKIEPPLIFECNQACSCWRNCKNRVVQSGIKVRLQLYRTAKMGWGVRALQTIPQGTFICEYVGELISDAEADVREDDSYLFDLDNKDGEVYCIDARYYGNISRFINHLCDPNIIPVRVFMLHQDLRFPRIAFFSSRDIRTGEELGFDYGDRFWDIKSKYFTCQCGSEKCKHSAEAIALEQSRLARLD
#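 Readings reflect AlphaScreen signal from monomethyl-H3K9 antibody detection. HMT at 20 nM; substrate b-H3K9 500 nM; cofactor SAM 20 uM; 2 h RT reaction; compounds tested as titrations in qHTS with 15 min preincubation.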
# JMJD2A Tudor inh – qHTS Assay for Inhibitors of JMJD2A-Tudor Domain | Lysine-specific demethylase 4A (Homo sapiens), O75164 | AlphaScreen JMJD2A-Tudor / H3K4me3 peptide binding | Potency, µM (top dose mostly 114 µM), without a hit: at the highest dose activity change, negative = inhibition, actives largely listed as inhibitors | 390,000 compounds, 4.4% hits; note: % is set by controls: 0 for no effect and ±100 for the full control effect; nearly all actives have a fitted effect of over 50% in size
# Sfp PPTase inh – qHTS Assay for Inhibitors of Bacillus subtilis Sfp phosphopantetheinyl transferase (PPTase); 4'-phosphopantetheinyl transferase ffp (Bacillus subtilis), Q9F4F7; Potency, µM, for the others: largest response in the series, negative = inhibition, most hits filed as inhibitors; AID 1490, 2009; 310,000 compounds, 3.5% hits; Biochemical Sfp PPTase activity, qHTS;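 note: the enzyme is Sfp with the accession as filed and its product quenches rhodamine fluorescence; 0% = enzyme reaction without inhibitor and -100% = no enzyme wells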
#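 Buffer: 50 mM Hepes-Na pH 7.6, 10 mM MgCl2, 0.01% Nonidet P-40, 0.01% BSA. Enzyme 15 nM, pre-exposed to compound 15 min; substrates then added and fluorescence change tracked over 30 min.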
# BAZ2B inh – qHTS Assay for Inhibitors of BAZ2B; AlphaScreen BAZ2B-H3K14Ac peptide displacement; Potency, µM (series often up to 114 µM), without a hit: at the top dose activity change, negative = inhibition, usual class: inhibitors; 360,000 compounds, 4.4% hits; AID 504333, 2011; note: % is set by controls: 0 for no effect and ±100 for the full control effect; nearly all actives have a fitted effect of over 60% in size
#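 AlphaScreen displacement: compounds (up to 110uM) incubated 30 min at room temperature with a preformed 50 nM BAZ2B/50 nM biotinylated H3K14Ac peptide complex in PBS pH 7.4 with Tween-20. Donor and acceptor beads at 10 ug/mL final added, 20 min light-protected before reading.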
# * hit, by the source's call; ? = inconclusive; / = not tested or not shown; ! = a repeat was not active; [ ] = remark or other dose. This is a sample that favours compounds with a hit; in the whole collection about 8.7% have one here. Calls come from the whole dose curve; as a rule, active = well fitted curve in the direction sought with a large enough effect; inconclusive = small, poorly fitted or top-dose-only effect, or another doubt; inactive = no such curve, though single readings can be large; an effect the other way counts as inactive or inconclusive. Potency is the fitted concentration of half-maximal effect.
SMILES,12-LOX inh,HP1b binding inh,G9a block,JMJD2A Tudor inh,Sfp PPTase inh,BAZ2B inh
O=C(Nc1ccc2[nH]c(=O)[nH]c2c1)c1nn(-c2ccccc2)c2c1CCCCC2,-47%,/,/,/,/,/
CCCn1c(=N)c(C(=O)NCc2cccnc2)cc2c(=O)n3cc(C)ccc3nc21,?,53%,5%[59 µM],5%,/,-1%
CCC(C)NCCCCOc1cc(C)cc(C(C)C)c1 (stereo not drawn),?,?,11µM*,8.9µM*,-39%,?
CN(C)CCN(Cc1ccco1)C(=O)c1oc2ccccc2c1NC(=O)COc1ccccc1,?,?,45µM*,28µM*,0%,?
CC1CCN(C(=O)[C@@H](C)C2CC[C@@]3(C)CC[C@H](NC(=O)Cc4ccccc4)[C@@H](C)[C@@H]3[C@H]2O)CC1 (stereo partly drawn),3%,/,/,/,/,/
c1ccc(N2CCSC2c2cccs2)cc1 (stereo not drawn),-14%,/,/,/,/,/
O=C(/C=C/c1ccc2ccccc2n1)c1cc(Br)ccc1O,?,0%,10µM*,?,?,56µM*
CCCCN1C(=O)/C(=C/C=C2\N(C)c3ccccc3C2(C)C)SC1=S,/,/,?,/,-10%,8.9µM*
CC(=O)N1CCN(S(=O)(=O)c2cccc3cc(C)cnc23)CC1,57%,/,/,/,/,/
CCOC(=O)C1CCCN(C(=O)c2cc3cc4ccc(OC)cc4nc3o2)C1 (stereo not drawn),/,25%,/,-13%,17%,-5%
CCCCCCN=CC1=C(O)CC(C)(C)CC1=O,14%[57.4 µM],51%,4%[2.33 µM],-5%,9%,10%
COc1ccc(/C=C(\C#N)C(=O)NCc2ccccc2)cc1O,-13%,10%,24%,-22%,13%,-8%
CCOc1ccccc1NS(=O)(=O)c1cc(C(C)(C)C)ccc1C,-10%,/,/,/,/,/
CCOC(=O)N1CCC(NC(=O)c2cnn3c2NC(c2ccco2)CC3C(F)(F)F)CC1 (stereo not drawn),-10%,7%,?,-29%,56µM*,-22%
C/C(=N\NC(=O)c1ccccc1)c1ccc2c3c(cccc13)CC2,27%,/,/,/,/,/
CN(C(=O)COC(=O)CCc1c[nH]c2ccccc12)C(c1ccccc1)c1ccccc1,0%,-3%,13µM*,?,18%,?
Cc1ccc(S(=O)(=O)c2nc(C(C)(C)C)oc2N2CCOCC2)cc1,-2%,50µM*,8.9µM*,35µM*,28µM*,0%
Cc1noc(C)c1CCC(=O)N1CCCC(CCC(=O)NCc2ccc(F)c(F)c2)C1 (stereo not drawn),-1%,?,?,100µM*,-3%,-24%
CCOc1ccc(C=NNc2ccc(S(=O)(=O)Nc3ccccc3C(=O)O)cc2[N+](=O)[O-])cc1,?,40µM*,/,22µM*,/,/
CN(Cc1cccs1)CC(O)COCc1ccco1 (stereo not drawn),?,9%,45µM*,-9%,7%,-15%
COc1ccc2sc(N(CCCN(C)C)C(=O)c3ccc(S(=O)(=O)N(C)Cc4ccccc4)cc3)nc2c1,?,?,45µM*,50µM*,/,?
C#CCOCCOCCOCCNc1nc(N2CCN(C(=O)[C@H]([C@@H](C)O)n3cc(CCCCN)nn3)CC2)nc(N2CCN(C(=O)[C@H]([C@@H](C)CC)n3cc(CCCCN)nn3)CC2)n1,?,39%,1%[2.33 µM],-14%,/,-31%
Cc1cc(CN2CCN(c3cccc(C)c3C)CC2)cs1,?,77%,-2%[59 µM],-15%,/,0%
COCCc1noc(-c2nnn3c2COC(c2ccc(F)cc2)C3)n1 (stereo not drawn),32%,/,/,/,/,/
CNC12CC3CC(CC(C3)C1)C2,11%,/,/,/,/,/
SMILES,12-LOX inh,HP1b binding inh,G9a block,JMJD2A Tudor inh,Sfp PPTase inh,BAZ2B inh
O=C(CSc1ncnc2ccccc12)c1cccs1,-29%,3%,22µM*,3%,-64%,5%
Cc1ccc(-c2nc3cnccn3c2Nc2ccc3c(c2)OCO3)cc1,?,?,40µM*,50µM*,?,40µM*
Cc1ccc(NC(=O)c2cc(N3C(=O)C=CC3=O)ccc2Cl)cc1C,3.5µM*,?,1.6µM*,10µM*,14µM*,?
Cc1ncc(CO)c(/C=N/Nc2ccc(C(F)(F)F)cn2)c1O,?,-24%[57 µM],-3%,?,6%,20µM*
CC[C@H]1CN(C(=O)Nc2cccc(C(F)(F)F)c2)CC[C@H]1CC(=O)N(C)CCC#N,-1%[176 µM],/,/,/,/,/
Brc1ccc(-c2ccnc3nc(-c4cccs4)nn23)cc1,22%,/,/,/,/,/
Cc1cccc2sc(NC(=O)C3CCN(S(=O)(=O)c4cc([N+](=O)[O-])ccc4Cl)CC3)nc12,40µM*,?,7.9µM*,14µM*,-11%,?
O=S(=O)(O)c1cc(O)c2cc(Nc3ccccc3)ccc2c1,35µM*,35µM*,/,14µM*,/,/
COc1ccc(CS(=O)(=O)/C(Cl)=C(/Cl)C(=O)Nc2ccc(OC)nc2)cc1,/,27%,45µM*,-21%,1%,-7%
COc1ccc(/C=C/C(=O)Nc2nc(C)cc(C)n2)cc1OC,0%,?,/,50µM*,9%,9%
CN(Cc1ccco1)S(=O)(=O)c1ccc(CN2C(=O)c3cccnc3C2=O)s1,?,10%,?,32µM*,8%,-36%[57.1 µM]
Cc1noc(CN(C)C(=O)C2C3C(=O)N(Cc4ccc(C)c(C)c4)C[C@@]34C=C[C@@H]2O4)n1 (stereo partly drawn),34%,/,/,/,/,/
O=C(N=Nc1c(O)[nH]c2ccccc12)c1cccs1,-13%,31%,79µM*,-12%,-28%,-24%
Cc1cc(C)n(-c2nnc(C)n2N)n1,?,6%,50µM*,?,9%,-14%
O=C(c1ccc(CSc2nc3ccncc3[nH]2)cc1)N1CCN(c2cccc(Cl)c2)CC1,1%,13%,45µM*,?,-4%,35µM*
Cc1cccc(OCC(=O)N/N=C\c2cccn2C)c1C,-23%,2%,-19%,-15%,13%,?
COc1ccc(C2=NNC(c3ccco3)=Nc3ccc(F)cc32)cc1,-4%,-16%,45µM*,-28%,9%,?
CC(=O)C1=C(C)N(Cc2ccc(Br)cc2)C(=S)NC1c1cccc(Br)c1 (stereo not drawn),32µM*,/,/,/,/,/
CC(N)=O,-8%,/,0.79µM*,/,/,/
NCC(=O)N1CCC2(CC1)CN(C(=O)Cc1ccc(Cl)cc1)CCO2,1%[6.33 µM],/,/,/,/,/
COc1ccc(CC(=O)NCCS(=O)(=O)N2CCN(c3ccccc3)CC2)cc1,-18%,-1%,45µM*,-11%,/,-1%
